Source: PubChem BioAssay (The Scripps Research Institute Molecular Screening Center)
FBW7 activator: FBW7 E3 ligase activators, primary screen, biochemical, AlphaScreen, human; normalized activity (activation), % at 26.1 µM; hit rate 0.13% among 650,000; F-box/WD repeat-containing protein 7 (Homo sapiens), Q969H0; AlphaScreen FBW7–phospho-cyclin E peptide binding, activator screen; in the data active = normalized activity above about 1.9%;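 also: purified mutant Fbw7 with reduced substrate affinity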
TEAD-YAP block: TEAD-YAP interaction inhibition, primary screen, TEAD-YAP interaction inhibitor project, luminescence, HEK-TIYL cells. TEAD-Gal4/YAP UAS-luciferase luminescence. inhibition, % at 9.12 µM. hit rate 1.4% among 640,000. AID 1259422, 2018; in the data active = inhibition above about 32%
MITF primary: MITF inhibitors, primary screen, biochemical, AlphaScreen, human | Microphthalmia-associated transcription factor (Homo sapiens), O75030 | AlphaScreen MITF homodimerization, bead proximity signal | inhibition, % at 2.6 µM | hit rate 0.91% among 650,000 | AID 1259374, 2018; in the data active = inhibition above about 50%
GPR151 activ: activators of human GPR151, primary screen, cell-based, PathHunter beta-arrestin, luminescence; activation, % at 11.2 µM; hit rate 1% among 650,000; PathHunter beta-arrestin GPR151 cells; AID 1508602, 2020; in the data active = activation above about 4.9%
Target sequence (Q8TDV0 whole entry, looked up): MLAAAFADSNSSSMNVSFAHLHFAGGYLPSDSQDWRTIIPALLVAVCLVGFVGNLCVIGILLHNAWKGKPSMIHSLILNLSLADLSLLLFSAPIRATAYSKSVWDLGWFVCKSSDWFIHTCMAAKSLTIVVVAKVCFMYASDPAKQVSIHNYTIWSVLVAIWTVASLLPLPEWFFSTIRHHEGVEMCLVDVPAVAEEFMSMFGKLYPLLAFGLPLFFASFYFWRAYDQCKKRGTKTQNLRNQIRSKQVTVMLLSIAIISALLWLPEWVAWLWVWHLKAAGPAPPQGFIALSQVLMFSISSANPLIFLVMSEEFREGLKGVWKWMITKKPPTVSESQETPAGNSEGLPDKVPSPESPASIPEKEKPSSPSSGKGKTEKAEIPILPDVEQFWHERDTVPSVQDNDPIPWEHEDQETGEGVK
Hits are given with their value; i = inactive; ! = not active in a repeat. Shown are actives, neighbours in structure and some others; about 3.4% of the full set was active somewhere.

SMILES	FBW7 activator	TEAD-YAP block	MITF primary	GPR151 activ
CCCCOC(=O)CSc1nnc(-c2ccc(N(C)C)cc2)o1	i	41	i	i
O=C(Nc1nccs1)c1cc(Br)c(Br)s1	i	i	i	i
COc1ccc(CCNc2nc(Nc3ccncc3)nc3c2ncn3-c2ccsc2)cc1	i	42	i	i
CC(=O)/C=C/n1c(=S)oc2ccccc21	i	57.1	i	i
COc1cccc(OC)c1C(=O)Nc1nc2c(s1)CCCC2	i	i	i	i
Cc1ccc(S(=O)(=O)n2cnc3cc(C)c(C)cc32)cc1C	i	39	i	i
Cc1ccc2oc(-c3cc(N)ccc3Cl)nc2c1	i	i	i	i
O=C(COC(=O)Cc1ccc(Cl)cc1Cl)NCCCN1CCCC1=O	i	i	i	i
O=C(O)CCNc1nc2ccccc2s1	i	42.3	i	i
O=c1[nH]c(SCc2cccc(Cl)c2)nc2nc[nH]c12	i	i	i	i
Cc1sc(NC(=O)CN(C(=O)c2ccc(Cl)cc2)C2CCCC2)c(C(N)=O)c1C	i	i	i	i
O=C1c2ccccc2C(=O)N1/N=C/c1ccc(O)c(O)c1O	i	i	92	i
COc1ccc(-c2nc(NCc3nc4ccccc4[nH]3)c3ncn(-c4ccsc4)c3n2)cn1	i	78.1	i	i
COc1cc(CN2CCN(C(=O)c3cccs3)CC2)cc(OC)c1OC	i	i	i	i
c1cc(Nc2cc(C3CC3)[nH]n2)cc(Nc2ccc(N3CCOCC3)cc2)n1	i	85	i	i
O=C(Nc1ccc(Cn2ccnc2)cc1)c1cccc(-n2cc(NC(=O)C3CCc4ccccc43)cn2)c1 (configuration not stated)	i	37	i	i
COc1ccc(C(F)(F)F)cc1N/C=C(\C#N)C(N)=S	i	i	i	i
COc1ccc2cnn(-c3nc4ccccc4[nH]3)c(=O)c2c1OC	i	43	i	i
NC(=S)NNc1cccc2cccnc12	i	i	74!	i
CC(C)Oc1ccccc1/C=C1\SC(N2CCOCC2)=NC1=O	i	39	i	i
CC(=O)Nc1ccc(Nc2ccnc(-c3c(C)nn(C)c3C)n2)cc1	i	54	i	i
CCNC(=O)CNS(=O)(=O)c1ccc(I)cc1	i	i	i	i
Clc1ccc(-c2cnc3ccc(NCCc4cccnc4)nn23)cc1	i	52	i	i
O=[N+]([O-])c1nn(-c2ccc3c(c2)OCCO3)n(O)c1=Nc1ccccc1	i	89	i	i
Cc1ccc(Cl)cc1N1CCN(C(=O)c2ccc3c(c2)NC(=O)CS3)CC1	i	60	i	i
SMILES	FBW7 activator	TEAD-YAP block	MITF primary	GPR151 activ
Cc1ccc(C)n1-c1ccccc1C(=O)O	i	i	i	i
Cc1ccc(CN(CC(=O)O)Cc2cn(-c3ccccc3)nc2-c2cccs2)cc1	i	60	i	i
CC(=O)N/N=C/c1ccc(-c2ccc([N+](=O)[O-])cc2Br)o1	i	i	i	i
O=C1CN(C(=O)c2ccccc2)C(c2ccc(Cl)cc2Cl)N1O (configuration not stated)	i	i	i	i
O=C(Nc1ccc(C(=O)O)cc1)Nc1ccc(Cl)c(Cl)c1	i	i	i	i
Fc1cccc(-c2cnc3ccc(NCCc4cccnc4)nn23)c1	i	65	i	i
COc1ccc(NC(=O)c2cccc3ccccc23)cc1	i	i	i	i
COc1ccc(C(=O)[C@@H]2[C@@H](c3cccnc3)C(C#N)(C#N)[C@H]3C=Cc4ccccc4N23)cc1	i	58	i	i
Cc1c(Br)c(C(F)(F)F)nn1CC(=O)NCc1ccc(F)cc1C(F)(F)F	i	36	i	i
CCOc1ccc(C(=O)COC(=O)c2ccccc2[N+](=O)[O-])cc1	i	i	i	i
CCS(=O)(=O)N1CCc2ccc(NS(=O)(=O)C(C)C)cc2C1	i	i	i	i
FC(F)(F)c1ccccc1NC(=S)N/N=C1\CC2CC=CC12 (configuration not stated)	i	47	i	i
O=C1OC(c2ccc([N+](=O)[O-])cc2)=N/C1=C\c1ccccc1	i	i	i	i
CCNc1nc(NCC)n2c(SCC(=O)c3ccc(OC)c(OC)c3)nnc2n1	i	i	69	i
O=C(N/N=C/c1cccc([N+](=O)[O-])c1)c1ccc[n+]([O-])c1	i	i	i	i
CCOc1ccc(-n2c(-c3ccccc3)n[nH]c2=S)cc1	i	i	i	i
COc1ccc(/C=C2\SC(=Nc3ccccc3F)NC2=O)c(OC)c1	i	i	i	i
CCc1ccc(NS(=O)(=O)c2cc(Br)cc3c2N(C(C)=O)CC3)cc1	i	47.0	i	i
CC(=O)CCc1ccc(OCCN2CCN(C)CC2)cc1	i	i	i	i
CC(C)OCc1cc(CN2CCN(C)CC2)c(O)c2ncccc12	i	i	94	i
C=CCNC(=S)N/N=C/c1ccc(C(F)(F)F)cc1	i	44	i	i
CC(CO)Nc1c2ccccc2nc2ccccc12 (configuration not stated)	i	38	i	i
S=C(NCC1CCCO1)Nc1ccc(I)cc1 (configuration not stated)	i	i	i	i
COc1ccccc1N1CCN(C(=O)c2c(-c3ccccc3)noc2C)CC1	i	43.6	i	i
Oc1ccc(-c2cn3ccsc3n2)cc1	i	73	i	i
SMILES	FBW7 activator	TEAD-YAP block	MITF primary	GPR151 activ
COc1cc(Nc2nc(NCCc3ccc(O)cc3)c3[nH]cnc3n2)cc(OC)c1OC	i	46.0	i	i
COCCOC(=O)C1=C(C)NC2=C(C(=O)CC(c3ccc(Cl)cc3)C2)C1c1ccc(OC(C)=O)cc1 (configuration not stated)	i	i	i	i
O=C(N/N=C/c1ccc(O)cc1O)c1ccc[n+]([O-])c1	i	i	73.5	i
CC1CCCC(C)N1C(=O)Cn1nc2c3ccc(Cl)cc3ncn2c1=O (configuration not stated)	i	i	i	i
CN(Cc1ccccc1)c1ccnc2c(-c3ccc(CO)cc3)cnn12	i	i	i	i
COc1ccc(-c2csc(NC(=O)c3cc(Cl)ccc3[N+](=O)[O-])n2)cc1C	i	53	i	i
Cc1ccccc1OCC(=O)Nc1ccc(-c2cc3ccccc3oc2=O)c(C)c1	i	45	i	i
CN(C)c1ccc(C(=O)Nc2ccccc2Br)cc1	i	65.1	i	i
CCN(CC)C(=O)Cn1cnc2sc(C(=O)Nc3nc4ccccc4s3)c(C)c2c1=O	i	80	i	i
COc1cc(/C=N/NC(=O)c2cc(OC)c(OC)c(OC)c2)ccc1O	i	56	i	i
CCOC(=O)c1c(N)sc(C(=O)Nc2ccccc2C)c1C	i	i	i	i
COc1ccc(Cl)cc1NS(=O)(=O)c1ccc(OC)c(C)c1C	i	42	i	i
Cc1[nH]c2ccccc2c1C(=O)COC(=O)CNC(=O)c1ccc(Br)o1	i	i	i	i
